Test results: PubChem BioAssay (NCI)
Where “and” joins values, the source holds several entries; their conditions need not be identical. Equal entries are not always repeated. Compounds without any hit were thinned out: in the full panel of roughly 83,000, 20% have a hit.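 The test compound was applied at a single concentration to cells in 96-well plates for 48 hours, and percent growth was recorded.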 A number with no mark means an inactive call. Calls of active or inactive are those of the source. Rule for the calls: active = growth percent below 10; inactive = the rest.

System: MDA-MB-468 breast
Assay: NCI-60 one-dose screen, 48 h (100 = growth as untreated, 0 = no growth, -100 = all killed)
Settings: 10 µM unless noted

Compound	growth
Cc1sc2nc(NCCc3cccs3)[nH]c(=O)c2c1C	82.4%
COc1ccc2[nH]cc(/C=N/Nc3ccnc4cc(Cl)ccc34)c2c1	-80.8% (active)
O=C1C=CC2(NN=C(c3ccccc3)N2c2ccccc2)c2cccc(O)c21 (stereo not drawn)	36.2%
O=C(CO[N+](=O)[O-])Nc1ccc(C(=O)/C=C/c2ccc(Cl)cc2)cc1	48.7%
COc1ccc(/C=C/C(=O)Nc2ccc(-c3nc4ccc(OC)cc4s3)cc2)cc1	67.2%
Cc1nn(-c2ccccc2)c2ncc3c(c12)C(=O)N(Cc1ccccc1)C3=O	77.8%
COc1ccc(CNCCN2C(=O)c3ccc4c5c(ccc(c35)C2=O)C(=O)N(CCNCc2ccc(OC)c(OC)c2OC)C4=O)c(OC)c1OC	-87.2% (active)
COc1ccc(C(=O)c2cc(C)c(OC)c(C)c2)c(OC)c1N(C(=O)CCl)C(=O)CCl	3.62% (active)
CCOC(=O)C1(C)CCCC1N (stereo not drawn)	99.2%
FC(F)(F)Oc1cccc(-c2cnc3ccc(-c4ccncc4)nn23)c1	-10.5% (active)
Fc1ccc(NCc2nnc(-c3ccc(Cl)cc3)o2)cc1	56.9%
COc1ccc(CC(C)=C(c2ccc(OCCN(C)C)cc2)c2ccc(OCCN(C)C)cc2)cc1	68.3%
CCC(C)C1CCC(O)CC1 (stereo not drawn)	101%
CN1CCN(CCCOc2ccc3ncnc(Nc4ccc(OCc5cccc(F)c5)c(Cl)c4)c3c2)CC1	-63.1% (active)
C=C(c1ccc(C(=O)NCCCn2ccnc2)cc1)c1cc2c(cc1C)C(C)(C)CCC2(C)C	-5.41% (active)
Cc1nc2sc(C(=O)Nc3cccc4ccccc34)c(N)c2cc1C(=O)/C=C/c1ccccc1	-3.46% (active)
COc1cc(-c2nn(-c3ccc(NC(=O)NCCCNC(=O)c4ccccc4)cc3)cc2-c2ccncc2)ccc1Cl	9.32% (active)

Compound	growth
COc1ccc(C2C=C(c3ccc(Cl)c(Cl)c3)N=C3SC(C)=CN32)cc1 (stereo not drawn)	88.6%
Cc1c(Cn2c(C)nc3c(C(=O)O)cc(N4CCOCC4)cc32)cccc1C(F)(F)F	104%
COc1cc2ncnc(Nc3ccc(OCc4cccc(F)c4)c(Cl)c3)c2cc1NC(=O)C1CCCC1	-2.53% (active)
O=C(/C=C/c1ccc(Cl)s1)c1ccc(Cl)s1	88.1% and 79.5%
CC(C)(C)CC(C)(C)c1ccc(OCCOCC[N+](C)(C)Cc2ccccc2)cc1	-81.8% (active)
O=C1OCC2=C1C(c1cccc(C(F)(F)F)c1)c1cc3c(cc1N2CCO)OCO3 (stereo not drawn)	-5.36% (active)
CC(C)(C)OC(=O)N1CCN(S(=O)(=O)/N=C2\NC(=O)NC2=C(Cl)Cl)CC1	63.7%
CCOC(=O)C1=C(C)N=C2SC=C(c3ccccc3)N2[C@H]1c1cn[nH]c1-c1ccc(Cl)cc1	22.4%
Cc1ccc(-c2nc(N3CCN(C(=O)Nc4ccc(Cl)c(C(F)(F)F)c4)CC3)c3ccccc3n2)cc1	77.2%
Cc1cc(=O)[nH]c(NN=C2CCCC2)n1	116%
CCCCCCCCCCCCCCCCCC[n+]1ccc2c(C)c3c(c(C)c2c1)c1cc(O)ccc1n3CC	-18.3% (active)
O=[N+]([O-])c1ccc2[nH]cc(-c3c4ccsc4cc4[nH]c5ccc([N+](=O)[O-])cc5c34)c2c1	1.21% (active)
CCN(CC)c1ccc2nc3c4ccccc4c(=O)cc-3n(-c3ccccc3)c2c1	-17.5% (active)
O=C(/C=C/c1cc2ccccc2[nH]c1=O)c1ccc(O)cc1	0.877% (active)
C=C(C)[C@@H]1CC[C@]2(C#N)CC[C@]3(C)[C@H](CC[C@@H]4[C@@]5(C)CCCNC(C)(C)[C@@H]5CC[C@]43C)[C@@H]12	19.3%
COc1ccc(/C(C)=C(\c2ccc(Cl)cc2)c2ccc(OCCCN(C)C)cc2)cc1F	75.7%
